# Laboratory results: PubChem BioAssay AID449762 (Southern Research Specialized Biocontainment Screening …, 2010)
# Several values for one entry are separate records, joined by “and”; a condition that tells them apart may be missing. Identical values can stand only once. In all, about 330,000 compounds went through this assay and about 1,900 (0.58%) were called active. Another 4% or so got no clear call; they are omitted. Not all results are given here. Entries with a potency or affinity are not part of this list. Unmarked numbers belong to inactive results. Rule as the data show it: inconclusive = inhibition above about 70% without an active follow-up result; inactive = below that.
# Assay: M. tuberculosis growth inhibition, HTS (AID 449762);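 also: bacterial growth assessed after seven days of incubation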
# Settings: M. tuberculosis H37Rv growth inhibition, 7H9 media; at 25 µM; stronger effect = higher value
row,Compound,inhibition
1,Cc1ccccc1C(=O)N1CCC(C(=O)Nc2nccs2)CC1,-0.78%
2,CC(=O)N1CCN(C(=O)CN2C(=O)NC(C)(c3ccc4ccccc4c3)C2=O)CC1 (centres undefined),6.21%
3,Cc1ccc(CNCC(=O)Nc2ccc(C)cc2Br)cc1,2.37%
4,Cc1ccc(NC(=S)Nc2cccc3cnccc23)cc1,1.12%
5,S=C(Nc1cccc(Cl)c1)Nc1cccc2cnccc12,10%
6,CCOC(=O)c1cc(C)sc1NC(=O)CN1CCN(C(=O)c2ccco2)CC1,17%
7,COC(=O)c1cc(C)sc1NC(=O)CN1CCN(C(=O)c2ccco2)CC1,-5.56%
8,CCCn1nc(C(=O)NNC(=O)c2cc(S(=O)(=O)NC)ccc2Br)c2ccccc2c1=O,-2.51%
9,COC(=O)c1ccc([C@H]2CC(=O)O2)cc1,-4.85%
10,O=C(N/N=C/c1ccccn1)c1ccc(NC(=O)c2ccc(F)cc2)cc1,2.56%
11,COc1ccc(/C=N/NC(=O)CSCc2ccc([N+](=O)[O-])cc2)cc1OC,-9.89%
12,O=C(CSCc1ccc([N+](=O)[O-])cc1)N/N=C/c1cccnc1,3.16%
13,COc1cc(C(=O)OCC#N)ccc1OCc1c(C)noc1C,9.39%
14,CCOc1cc(NCc2ccccc2)c2ncn(C(C)C)c2c1,67.6%
15,COc1cc(NCc2ccccc2)c2ncn(C(C)C)c2c1,1.58%
16,COc1ccccc1CNC(=O)C(CCSC)NS(=O)(=O)c1ccc2c(c1)oc(=O)n2C (centres undefined),3.84%
17,O=C(C(=O)N1CC=C(c2ccccc2)CC1)c1c[nH]c2ccccc12,5.82%
18,O=S(=O)(NCc1ccco1)c1ccc2ccccc2c1,10.5%
19,Cc1ncsc1CCOC(=O)c1cccc([N+](=O)[O-])c1,8.02% and -15.9%
20,CC(=O)Nc1ccc(NC(=O)COc2ccc([N+](=O)[O-])cc2)cc1,-3.36%
21,COC(=O)c1ccc(NC(=O)COc2ccc([N+](=O)[O-])cc2)cc1,-9.31%
22,Cc1ncsc1CCOC(=O)c1ccccc1,4.41%
23,O=C(Nc1ccc(Cl)c(S(=O)(=O)Nc2ccccc2Cl)c1)c1cccs1,-2.32%
24,CC(C)(C)NCCOCCOc1ccccc1-c1ccccc1,5.36%

row,Compound,inhibition
1,N#Cc1ccccc1S(=O)(=O)N1CCN(C(=O)[C@H](Cc2ccccc2)NC(=O)c2ccco2)CC1,-9.05%
2,CCCCCC[N+](C)(C)CCSSCC[N+](C)(C)CCCCCC,-17.5%
3,C#CC[N+](C)(C)CCCCCCCCCC,6.64%
4,CC(C)(C)c1ccc(S(=O)(=O)N2CCN(CC(O)COCC3CCCO3)CC2)cc1 (centres undefined),7.79%
5,Cc1cc(/C=N/NC(N)=O)c(C)n1-c1ccc(F)cc1,1.83%
6,Cc1cccc(C)c1-n1c(C)cc(/C=N/NC(N)=S)c1C,51.5%
7,NSc1nc(N)c2nc(-c3ccccc3)c(-c3ccccc3)nc2n1,7.97%
8,Nc1nc(N)c2nc(-c3ccccc3)c(N)nc2n1,16.7%
9,COc1cccc(/C=N/NC(=O)CCCC(=O)Nc2ccc(Br)cc2)c1,-7.05%
10,CCc1ccc(N2CC(C(=O)OCC(=O)Nc3ccc(C(C)=O)cc3)CC2=O)cc1 (centres undefined),-5.19%
11,S=C1NC2=C(CCCC2)C2(CCCCC2)N1,-1.82%
12,CC(C)(C)NC(=O)NC(=O)CSc1ncccn1,4.89%
13,C=CCn1c(NCc2ccc3c(c2)OCO3)nc2ccccc21,1.97%
14,O=C1OCc2nc3cc4c(cc3c(-c3ccc(F)cc3)c21)OCO4,3.09%
15,COc1ccccc1/C=C/C(=O)Nc1ccc(S(=O)(=O)Nc2cc(C)nc(C)n2)cc1,8.18%
16,Cc1cc(NS(=O)(=O)c2ccc(NC(=O)/C=C/c3ccccc3Cl)cc2)no1,40.1%
17,O=C(O)/C=C\C(=O)Nc1ccc(N2CCN(c3ccc(F)cc3)CC2)cc1,14%
18,Cn1c(O)c(/C=C2\C=Nc3ccccc32)c(=O)n(C)c1=O,3.29%
19,O=c1oc2ccccc2c(O)c1/C=N/c1ncccn1,4.28%
20,Cc1cc2cc(CNC(=S)Nc3ccc(OC(F)(F)F)cc3)ccc2n1C,-4.09%
21,CCCC[n+]1ccn(-c2nc3ccccc3nc2[N-]S(=O)(=O)c2ccccc2)c1,-13.6%
22,O=S(=O)([N-]c1nc2ccccc2nc1-n1cc[n+](Cc2ccccc2)c1)c1ccccc1,1.97%
23,O=C(NCCc1ccc(Cl)cc1)C1CCC(CNc2nc(=S)[nH]c3ccccc23)CC1 (centres undefined),5.86%
24,O=C1OC(CCl)CN1Cc1c(Cl)cccc1Cl (centres undefined),-11.9%

row,Compound,inhibition
1,Cc1nn(Cc2ccccc2Cl)c(C)c1C(=O)NCC(c1cccs1)N1CCOCC1 (centres undefined),0.07%
2,COc1ccc(C)cc1NC(=O)CCN1CCN(c2ccccc2)CC1,5.54%
3,N=c1n(Cc2ccccc2)c2ccccc2n1CC(O)c1ccco1 (centres undefined),-2.81%
4,Cc1ccc(Cn2c(=N)n(CC(O)c3ccco3)c3ccccc32)cc1 (centres undefined),-10.2%
5,COc1ccc(C(CC(=O)c2ccccc2)S(=O)(=O)c2ccccc2)cc1 (centres undefined),21.9%
6,COc1ccc(C(=O)CC(c2ccccc2)S(=O)(=O)c2ccc(C)cc2)cc1 (centres undefined),11.8%
7,O=[N+]([O-])c1cccc(/C=N/Nc2nc(C(Cl)(Cl)Cl)nc3ccccc23)c1,4.81%
8,COc1ccc(CN=C2NC(=O)CC(C(=O)Nc3ccc(Cl)cc3)S2)cc1 (centres undefined),-3.21%
9,O=C(Nc1ccc(S(=O)(=O)Nc2nccc(C3Cc4ccccc4C(=O)O3)n2)cc1)c1ccccc1 (centres undefined),0.33%
10,Cc1cc(C)c(NC(=O)CCCn2c(=O)oc3ccccc32)c(C)c1,0.61%
11,Cc1[nH][nH]c(=O)c1C(c1ccc(-c2cccc(Cl)c2)o1)c1c(C)[nH][nH]c1=O,4.79%
12,Cc1[nH][nH]c(=O)c1C(c1ccc(-c2cccc(C(=O)O)c2)o1)c1c(C)[nH][nH]c1=O,0.63%
13,CC(OC(=O)c1nn(C(C)C)c(=O)c2ccccc12)C(=O)Nc1ncc(Cl)cc1Cl (centres undefined),-5.66%
14,Cc1cc(=O)oc2cc(OC(C)C(=O)N3CCCc4ccccc43)ccc12 (centres undefined),-5.32%
15,CC(NCC1COc2ccccc2O1)C1COc2ccccc2O1 (centres undefined),-4.91%
16,CC1CN(c2ccc(Cl)nn2)CC(C)O1 (centres undefined),7.67%
17,COc1ccc(C(CCN(Cc2ccc(OC)c(OC)c2)C(C)=O)c2ccccc2)cc1 (centres undefined),-0.43%
18,COc1ccc(C(CCN(Cc2ccc(OC)c(OC)c2)C(C)=O)C(C)C)cc1 (centres undefined),2.76%
19,CCC1CN(C(=O)N2CCC(C(=O)Nc3ccccc3OC)CC2)c2ccccc2O1 (centres undefined),10.6%
20,O=S(=O)(c1ccc2ccccc2c1)N1CCN(S(=O)(=O)N2CCCCC2)CC1,0.71%
21,COc1ccc(C2=NOC(C(=O)N3CCN(C(=O)c4ccco4)CC3)C2)cc1OC (centres undefined),2.5%
22,O=C(c1ccco1)N1CCN(C(=O)C2CC(c3ccc(F)cc3)=NO2)CC1 (centres undefined),10.6%
23,Cn1c(CSc2nc3ccccc3s2)nnc1SCC(=O)NCCN1CCOCC1,1.49%
24,CCCCn1nc(C(=O)Oc2ccc3c(C)cc(=O)oc3c2)c2ccccc2c1=O,64.9%

row,Compound,inhibition
1,CCn1c(SCC(=O)NC2CCCCC2)nc2ccccc2c1=O,-17.1%
2,CCOC(=O)CSc1nc2ccccc2c(=O)n1CC,-0.95%
3,O=C(Nc1ccn([C@H]2CC[C@@H](CO)O2)c(=O)n1)c1ccccc1,-7.83%
4,O=C(COC(=O)/C=C/c1cccc(Br)c1)NC1CCCCC1,1.15%
5,CCC(C(=O)n1cccc1C#N)c1ccccc1C (centres undefined),-5.42%
6,CCOC(=O)c1nn(-c2ccc(Cl)cc2)cc1O,47.5%
7,CCOC(=O)c1nn(-c2ccc(C)cc2)cc1O,25.8%
8,O=C(Oc1ccc(Br)cc1C(=O)/C=C/c1ccccc1F)c1ccco1,0.45%
9,O=C(/C=C/Nc1ccc(Br)cc1F)c1ccco1,4.98%
10,CCNS(=O)(=O)c1ccc(C(=O)OCC(=O)N2CCCc3ccccc32)cc1,5.95%
11,CS(=O)(=O)c1ccc(C(=O)OCC(=O)N2CCCc3ccccc32)cc1,-0.56%
12,O=C1C=C(NCc2ccco2)C2(CCCCC2)O1,-1.04%
13,CCNc1nc(NC(C)C)nc(ON=C(C)C)n1,-5.67%
14,Cc1cc(C(=O)N=Nc2c(O)n(C)c3ccccc23)c(C)o1,5.51%
15,COc1ccc(C(C)=O)cc1COC(=O)c1cc2ccccc2cc1O,-1.43%
16,COc1ccc(C(C)=O)cc1COC(=O)c1cc(C)nc2ccccc12,11.9%
17,Cc1ccc2[nH]cc(/C=C/c3cc[n+](C)cc3)c2c1,-0.27%
18,C=CCn1c(C)c(/C=C/c2cc[n+](C)cc2)c2ccccc21,0.73%
19,Cc1c(C)n2c(SCC(=O)Nc3cccc4ccccc34)nnc2[nH]c1=O,5.62%
20,C/C(=N\OC(=O)c1c(-c2c(F)cccc2Cl)noc1C)c1nccs1,3.84%
21,Cc1onc(-c2c(Cl)cccc2Cl)c1C(=O)O/N=C(\C#N)c1c(Cl)cccc1Cl,-0.37%
22,CCOC(=O)[C@H]1[C@H]2COc3ccc(Br)cc3[C@@H]2N2C(=O)N(c3ccccc3)C(=O)[C@@]12C,6.24%
